# Results reported in PubChem BioAssay (NCI).
# About 79,000 compounds went through this panel and 15% of them were active in at least one assay; those are over-represented in the sample as a whole. Values without a mark were called inactive. Activity calls are given as the source filed them. Cut-off read from the data, not from the text of the source: active = growth inhibition above about 70%; inactive = the rest.
# How the values were obtained:
# [1] = NCI Yeast Anticancer Drug Screen. Data for the rad52 strain (AID 147);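 note: 0% = growth of vehicle-treated control cultures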; settings: S. cerevisiae rad52 mutant growth inhibition, stronger effect = higher value
# How it was run: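 Screen used a yeast mutant impaired in DNA repair. After compound exposure, growth was measured. Values reflect inhibition compared with vehicle-treated cells.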
# [2] = NCI Yeast Anticancer Drug Screen. Data for the rad50EPP+ strain (AID 151);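 note: 0% = growth of vehicle-treated control cultures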; settings: S. cerevisiae rad50 mutant strain, stronger effect = higher value
# How it was run: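 Exposing the rad50EPP+ strain to each compound, growth was compared with vehicle-only cultures to give inhibition.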
# [3] = NCI Yeast Anticancer Drug Screen. Data for the mgt1 strain (AID 153); settings: S. cerevisiae mgt1 mutant growth inhibition, stronger effect = higher value
# How it was run: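 Genetically defined yeast (mgt1) treated with compound; inhibition of growth expressed against vehicle-treated controls.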
# [4] = NCI Yeast Anticancer Drug Screen. Data for the rad50 strain (AID 155);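 note: 0% = growth of vehicle-only cultures of the same strain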; settings: S. cerevisiae rad50 strain growth inhibition, stronger effect = higher value
# How it was run: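 Genetically altered yeast (DNA repair pathway); compound treatment; growth inhibition vs vehicle ctrl.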
# [5] = NCI Yeast Anticancer Drug Screen. Data for the mec2-1 strain (AID 157); settings: S. cerevisiae mec2-1 strain, stronger effect = higher value
# How it was run: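 Readout is yeast growth inhibition, normalised to vehicle-treated controls, in the mec2-1 strain exposed to compound.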
# [6] = NCI Yeast Anticancer Drug Screen. Data for the rad14 strain (AID 159);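 note: 0% = growth of vehicle-treated control cultures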; settings: S. cerevisiae rad14 strain growth inhibition, stronger effect = higher value
# How it was run: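 Test compounds were applied to a repair-deficient yeast strain. Its growth was then compared with that of cultures given vehicle alone, and inhibition was expressed relative to those controls.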
# [7] = NCI Yeast Anticancer Drug Screen. Data for the sgs1 mgt1 strain (AID 161);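 note: 0% = growth of cultures given vehicle only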; settings: S. cerevisiae sgs1 mgt1 strain, stronger effect = higher value
# How it was run: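 Yeast cells carrying a defined DNA-repair defect were exposed to test compounds. Growth inhibition was measured relative to vehicle-treated controls.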
# [8] = NCI Yeast Anticancer Drug Screen. Data for the CLN2oe strain (AID 163);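 note: 0% = growth of vehicle-only control cultures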; settings: S. cerevisiae CLN2oe strain, stronger effect = higher value
# How it was run: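 Values reflect how much compound exposure reduced yeast growth, referenced to vehicle-exposed cells. Assay organism is a strain with a defined genetic change affecting cell-cycle control.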
# [9] = NCI Yeast Anticancer Drug Screen. Data for the cln2 rad14 strain (AID 165);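 note: 0% = growth equal to vehicle treated cultures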; settings: S. cerevisiae cln2 rad14 strain, stronger effect = higher value
# How it was run: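 Relative to vehicle controls, growth inhibition of compound-treated cln2 rad14 yeast was recorded.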
# [10] = NCI Yeast Anticancer Drug Screen. Data for the bub3 strain (AID 167); settings: S. cerevisiae bub3 mutant strain, stronger effect = higher value
# How it was run: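 Yeast carrying a defined mutation is treated with each compound, and growth is compared with that of vehicle-exposed cells to give inhibition.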
# [11] = NCI Yeast Anticancer Drug Screen. Data for the wt2 strain (AID 169);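 note: 0% = growth of vehicle-treated yeast cultures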; settings: S. cerevisiae wt2 strain growth inhibition, stronger effect = higher value
# How it was run: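 Values express reduction in yeast growth under compound treatment, referenced to vehicle-treated cells.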
# [12] = NCI Yeast Anticancer Drug Screen. Data for the mlh1 strain (AID 171);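 note: 0% = growth of vehicle-treated control cultures of the same strain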; settings: S. cerevisiae mlh1 strain growth inhibition, stronger effect = higher value
# How it was run: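 Steps: expose the defined-mutant yeast strain to compound; expose a parallel culture to vehicle; measure growth; express compound effect as inhibition relative to the vehicle culture.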
# [13] = NCI Yeast Anticancer Drug Screen. Data for the sgs1 strain (AID 173);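 note: 0% = growth of vehicle-only control cultures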; settings: S. cerevisiae sgs1 mutant, stronger effect = higher value
# How it was run: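 Treat defined-mutant yeast with compound; measure growth; calculate inhibition relative to vehicle-treated cells.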
# [14] = NCI Yeast Anticancer Drug Screen. Data for the mlh1 rad18 strain (AID 175); settings: S. cerevisiae mlh1 rad18 strain growth inhibition, stronger effect = higher value
# How it was run: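 Test agents were incubated with a yeast strain of defined genotype (DNA damage repair defect). Inhibition of growth was derived by comparison with vehicle-exposed cultures.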
# [15] = NCI Yeast Anticancer Drug Screen. Data for the rad18 strain (AID 177); settings: S. cerevisiae rad18 mutant growth inhibition, stronger effect = higher value
# How it was run: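 A genetically defined yeast mutant impaired in DNA damage repair was treated with test compounds, then its growth was measured against cultures receiving vehicle alone.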
# [16] = at 5.0 µM (retest, dose inferred, filed as 0.5)
# [17] = at 50.0 µM (retest, dose inferred, filed as 5.0)
smiles,measurement,setting,value
O=[N+]([O-])c1ccc(=S)[nH]c1,growth inhibition,[1]; at 1.2 µM,1%
same,growth inhibition,[1]; at 3.7 µM,0%
same,growth inhibition,[1]; at 11.0 µM,-1%
same,growth inhibition,[1]; at 33.0 µM,49%
same,growth inhibition,[1]; at 100.0 µM,93% (active)
same,growth inhibition,[2]; at 1.2 µM,0%
same,growth inhibition,[2]; at 3.7 µM,-2%
same,growth inhibition,[2]; at 11.0 µM,23%
same,growth inhibition,[2]; at 33.0 µM,85% (active)
same,growth inhibition,[2]; at 100.0 µM,97% (active)
same,growth inhibition,[3]; at 1.2 µM,-3%
same,growth inhibition,[3]; at 3.7 µM,-2%
same,growth inhibition,[3]; at 11.0 µM,1%
same,growth inhibition,[3]; at 33.0 µM,34%
same,growth inhibition,[3]; at 100.0 µM,93% (active)
same,growth inhibition,[4]; at 1.2 µM,0%
same,growth inhibition,[4]; at 3.7 µM,-6%
same,growth inhibition,[4]; [16],-5%
same,growth inhibition,[4]; at 11.0 µM,-5%
same,growth inhibition,[4]; at 33.0 µM,28%
same,growth inhibition,[4]; [17],99% (active)
same,growth inhibition,[4]; at 50.0 µM,98.8% (active)
same,growth inhibition,[4]; at 100.0 µM,86% (active)
same,growth inhibition,[5]; at 1.2 µM,-2%
same,growth inhibition,[5]; at 3.7 µM,-1%
same,growth inhibition,[5]; [16],-9%
same,growth inhibition,[5]; at 11.0 µM,-5%
same,growth inhibition,[5]; at 33.0 µM,60%
same,growth inhibition,[5]; [17],88% (active)
same,growth inhibition,[5]; at 50.0 µM,99.4% (active)
same,growth inhibition,[5]; at 100.0 µM,99% (active)
same,growth inhibition,[6]; at 1.2 µM,-5%
same,growth inhibition,[6]; at 3.7 µM,-6%
same,growth inhibition,[6]; at 11.0 µM,-5%
same,growth inhibition,[6]; at 33.0 µM,42%
same,growth inhibition,[6]; at 100.0 µM,99% (active)
same,growth inhibition,[7]; [16],32%
same,growth inhibition,[7]; [17],100% (active)
same,growth inhibition,[7]; at 50.0 µM,98.2% (active)
same,growth inhibition,[8]; at 1.2 µM,-1%
same,growth inhibition,[8]; at 3.7 µM,-8%
same,growth inhibition,[8]; at 11.0 µM,-8%
same,growth inhibition,[8]; at 33.0 µM,-10%
same,growth inhibition,[8]; at 100.0 µM,67%
same,growth inhibition,[9]; [16],5%
same,growth inhibition,[9]; [17],55%
same,growth inhibition,[9]; at 50.0 µM,37.6%
same,growth inhibition,[10]; at 1.2 µM,-6%
same,growth inhibition,[10]; at 3.7 µM,-7%
same,growth inhibition,[10]; [16],10%
same,growth inhibition,[10]; at 11.0 µM,-6%
same,growth inhibition,[10]; at 33.0 µM,54%
same,growth inhibition,[10]; [17],98% (active)
same,growth inhibition,[10]; at 50.0 µM,99.3% (active)
same,growth inhibition,[10]; at 100.0 µM,98% (active)
same,growth inhibition,[11]; at 1.2 µM,0%
same,growth inhibition,[11]; at 3.7 µM,1%
same,growth inhibition,[11]; at 11.0 µM,2%
same,growth inhibition,[11]; at 33.0 µM,39%
same,growth inhibition,[11]; at 100.0 µM,93% (active)
same,growth inhibition,[12]; at 1.2 µM,0%
same,growth inhibition,[12]; at 3.7 µM,1%
same,growth inhibition,[12]; at 11.0 µM,1%
same,growth inhibition,[12]; at 33.0 µM,52%
same,growth inhibition,[12]; at 100.0 µM,96% (active)
same,growth inhibition,[13]; at 1.2 µM,0%
same,growth inhibition,[13]; at 3.7 µM,4%
same,growth inhibition,[13]; at 11.0 µM,17%
same,growth inhibition,[13]; at 33.0 µM,76% (active)
same,growth inhibition,[13]; at 100.0 µM,99% (active)
same,growth inhibition,[14]; [16],51%
same,growth inhibition,[14]; [17],99% (active)
same,growth inhibition,[14]; at 50.0 µM,93.1% (active)
same,growth inhibition,[15]; at 1.2 µM,-1%
same,growth inhibition,[15]; at 3.7 µM,0%
same,growth inhibition,[15]; at 11.0 µM,-5%
same,growth inhibition,[15]; at 33.0 µM,40%
same,growth inhibition,[15]; at 100.0 µM,94% (active)
